# Assay outcomes from PubChem.
# p53null 32C kill: selectivity test: cytotoxicity in p53 null cells, permissive temperature; H1299-neo p53 null cells, ATP luminescence, 24 h, 32C; 0.62% of 55,000 active; AID 903; Potency, µM (series often up to 46.1 µM), inactives show at the highest dose activity change, negative = cytotoxicity, most hits filed as cytotoxic;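 note: potency is the fitted concentration of half-maximal effect; 0% = DMSO only and -100% = full killing by 100 µM tamoxifen; nearly all actives have a fitted effect of over 55% in size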
#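 We seeded p53-null H1299-neo cells, incubated them overnight at 37C, and added compounds across a range up to 46 uM. After 24 hours at 32C, ATP reagent was applied for 20 min at room temperature and luminescence recorded.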
# pS6 MEF inh: reduces mTORC1 signaling in Tsc2 and p53 null MEF cells | Tsc2-/- p53-/- MEF, phospho-rpS6 immunofluorescence/PI, 24 h | Potency, µM (titrated, usually from 38.3 µM), for inactives: at the highest dose activity change, negative = inhibition, actives largely listed as inhibitors | 0.78% of 44,000 active;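 note: potency is the fitted concentration of half-maximal effect; plate controls were DMSO for no effect and rapamycin for full effect; nearly all actives have a fitted effect of over 50% in size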
#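 Compounds act on Tsc2-/-, p53-/- fibroblasts carrying an empty vector for 24 h before fixation and dual staining for phospho-S6 and DNA (propidium iodide). Values are percentages of cells above a rapamycin-defined pS6/PI threshold.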
# PMP22 txn: PMP22 gene transcription modulation | 2% of 43,000 active | S16 Pmp22-F2sN Schwann cells, FLuc/NLuc coincidence luminescence, 24 h | Potency, µM (titrated, usually from 57.5 µM), inactives show at the top dose activity change, negative = inhibition, most hits filed as inhibitors | AID 1508649; active = clear falling dose curves in both reporters; inconclusive = both reporters move, but less clearly or upward; inactive = either reporter flat; the % is the NLuc reporter signal; note: potency is the fitted concentration of half-maximal effect; % is set by controls: 0 for no effect and ±100 for the full control effect
#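 Schwann cells carrying the coincidence reporter were exposed to library compounds for 24 h at 37C, then lysed and read for FLuc and, after quenching, NLuc luminescence on a CCD imager.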
# p53null 39C kill: p53 null cell cytotoxicity, nonpermissive temperature. Potency, µM (titrated, usually from 46.1 µM), for the others: top-dose activity, negative = cell killing, usual class: cytotoxic. 0.97% of 55,000 active. H1299 p53-null (neo) cells, 39C, ATPlite viability, 24 h;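 note: potency is the fitted concentration of half-maximal effect; 0% = DMSO only and -100% = full killing by 100 µM tamoxifen; nearly all actives have a fitted effect of over 50% in size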
#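 Cells seeded at 600/well, 37C overnight. Compound added (up to 46 uM), plates shifted to 39C for 24 hr. ATPlite added, luminescence read after 20 min at room temperature.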
# S16 F2sN tox: S16 Schwann cell cytotoxicity; S16 Pmp22-F2sN Schwann cells viability, CellTiter-Glo, 24 h; 0.48% of 43,000 active; Potency, µM (doses to about 57.5 µM), without a hit: at the top dose activity change, negative = cytotoxicity, most hits filed as cytotoxic; note: potency is the fitted concentration of half-maximal effect; % is set by controls: 0 for no effect and ±100 for the full control effect; nearly all actives have a fitted effect of over 65% in size
#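 S16 Schwann cells carrying the Pmp22-F2sN reporter, seeded in 1536-well format, were exposed to library compounds for 24 h at 37C. Viability was read as CellTiter-Glo luminescence after 15 min at room temperature.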
# NLuc saturating: NanoLuc enzyme inhibition artifact for PMP22 screen; 4% of 690 active; Potency, µM (top dose mostly 57.5 µM), for inactives: at the highest dose activity change, negative = inhibition, actives largely listed as inhibitors; Secreted NLuc enzyme (filtered S16 cell medium), Nano-Glo luminescence; shares compounds with PMP22 txn; note: potency is the fitted concentration of half-maximal effect; % is set by controls: 0 for no effect and ±100 for the full control effect
# NLuc Km counter: counter-screen for PMP22 expression modulators: NanoLuc inhibition at Km; shares compounds with PMP22 txn; secreted NLuc enzyme, coelenterazine luminescence, Km conditions; Potency, µM (highest dose often 57.5 µM), without a hit: top-dose activity change, negative = inhibition, most hits filed as inhibitors; 5% of 690 active; AID 1508639; note: potency is the fitted concentration of half-maximal effect; % is set by controls: 0 for no effect and ±100 for the full control effect
# FLuc counter: firefly luciferase enzyme inhibition artifact for PMP22 screen | 690 tested, under 10 active | shares compounds with PMP22 txn | purified P. pyralis FLuc, luminescence, 10 min | Potency, µM (highest dose often 57.5 µM), for the others: top-dose activity, negative = inhibition, usual class: inhibitors | AID 1508640; note: % of control where 0% means no effect
# Target sequence (P08659 whole entry, looked up): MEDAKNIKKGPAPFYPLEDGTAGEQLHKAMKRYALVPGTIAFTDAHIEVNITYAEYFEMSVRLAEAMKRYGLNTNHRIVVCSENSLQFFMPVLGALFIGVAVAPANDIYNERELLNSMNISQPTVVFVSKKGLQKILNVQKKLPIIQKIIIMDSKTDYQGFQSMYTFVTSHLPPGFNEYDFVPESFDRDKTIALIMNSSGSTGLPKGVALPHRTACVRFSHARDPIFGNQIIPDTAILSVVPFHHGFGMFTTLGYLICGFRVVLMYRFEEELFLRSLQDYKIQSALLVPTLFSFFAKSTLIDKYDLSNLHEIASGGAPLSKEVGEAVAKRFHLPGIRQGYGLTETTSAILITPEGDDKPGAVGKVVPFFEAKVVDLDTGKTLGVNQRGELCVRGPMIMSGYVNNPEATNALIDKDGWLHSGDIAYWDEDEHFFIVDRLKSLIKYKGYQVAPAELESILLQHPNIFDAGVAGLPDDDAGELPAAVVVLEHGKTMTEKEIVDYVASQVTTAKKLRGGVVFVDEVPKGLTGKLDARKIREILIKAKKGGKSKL
# S16 viab conf: confirmation of cytotoxicity in S16 Pmp22-F2sN Schwann cells (luciferase reporters placed in the Pmp22 gene); shares compounds with PMP22 txn; S16 Schwann cells viability, CellTiter-Glo ATP luminescence, 24 h; Potency, µM (doses to about 57.5 µM), inactives show at the top dose activity change, negative = viability loss, hits mostly cytotoxic; 7% of 690 active; AID 1508641; note: potency is the fitted concentration of half-maximal effect; % is set by controls: 0 for no effect and ±100 for the full control effect
# PMP22 txn cnf: confirmation of modulators of PMP22 gene transcription in S16 cells; shares compounds with PMP22 txn; S16 Schwann cells Pmp22-F2sN, dual luciferase, 24 h; Potency, µM (titrated, usually from 57.5 µM), for the others: at the highest dose activity change, negative = inhibition, actives largely listed as inhibitors; 22% of 690 active; AID 1508646; active = clear falling dose curves in both reporters; inconclusive = both reporters move, but less clearly or upward; inactive = either reporter flat; the % is the FLuc reporter signal; note: potency is the fitted concentration of half-maximal effect
# PMP22 prot conf: confirmation of modulators of rat PMP22 protein expression; shares compounds with PMP22 txn; S16 Schwann cells Pmp22-HiBiT, luminescence, 48 h; Potency, µM (series often up to 27.9 µM), for the others: at the highest dose activity change, negative = inhibition, most hits filed as inhibitors; 95 tested, under 10 active; AID 1508647
# Target sequence (P25094 whole entry, looked up): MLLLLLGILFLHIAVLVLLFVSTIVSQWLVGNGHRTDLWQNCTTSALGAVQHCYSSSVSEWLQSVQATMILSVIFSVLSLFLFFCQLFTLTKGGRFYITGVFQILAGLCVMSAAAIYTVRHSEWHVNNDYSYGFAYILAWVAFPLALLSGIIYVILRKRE
# * = called active by the depositor; ? = inconclusive; / = no result shown. Compounds with a hit are over-represented: about 3.2% of the library has one in this group of screens. Unless noted, calls come from the whole dose curve; as a rule, active = well fitted curve in the direction sought with a large enough effect; inconclusive = small, poorly fitted or top-dose-only effect, or another doubt; inactive = no such curve, though single readings can be large; an effect the other way counts as inactive or inconclusive.
SMILES,p53null 32C kill,pS6 MEF inh,PMP22 txn,p53null 39C kill,S16 F2sN tox,NLuc saturating,NLuc Km counter,FLuc counter,S16 viab conf,PMP22 txn cnf,others
CCOC(=O)c1cc2c(=O)n3ccccc3nc2n(Cc2ccco2)c1=NC(=O)c1ccc(C(C)(C)C)cc1,6%,16%,?,-19%,-18%,/,/,/,/,/,
CCc1ccc(S(=O)(=O)c2cn(Cc3ccc(OC)cc3)c3cc(OC)c(OC)cc3c2=O)cc1,18%,1%,-23%,-12%,-17%,/,/,/,/,/,
COc1ccc(NC(=S)Nc2ccc(OCc3ccccc3)cc2)cc1OC,5%,/,/,-18%,/,/,/,/,/,/,
Cc1ccc(-n2ncc(C(=O)NCCN3CCc4ccccc4C3)c2C2CCNCC2)cc1C,4%,?,?,-2%,-22%,/,/,/,/,/,
CC(C)OCCCNc1ncnc2sc3c(c12)CCCC3,-3%,-20%,14µM*,-8%,-10%,-3%,-3%,-9%,-7%,-6%,
COc1ccc(N2CCN(CCCNC(=O)c3ccc4nc(Cc5ccccc5)oc4c3)CC2)cc1,0%,-4%,19µM*,-14%,?,?,?,-2%,?,?,
CCOC(=O)N1CCN(Cc2nc3cc(NC(=O)CC(C)C)ccc3n2C(C)C)CC1,7%,?,?,?,-18%,/,/,/,/,/,
CCOc1ccc2nc(Cl)c(C3CC(c4ccc(OC)cc4)=NN3S(C)(=O)=O)cc2c1 (configuration not stated),15%,1%,/,-12%,/,/,/,/,/,/,
CCOc1ccc(NC(=O)c2ccc(-c3ccccc3)s2)cc1,-1%,0%,-1%,-13%,14%,/,/,/,/,/,
CCC(Sc1nc2ccccc2c2nc(-c3ccccc3)nn12)C(=O)Nc1cccc(OC)c1 (configuration not stated),-7%,0%,13µM*,-3%,?,-3%,-3%,-3%,-25%,15µM*,PMP22 prot conf=?
CCOC(=O)c1ccc(NS(=O)(=O)c2c(C)n(C)c(=O)n(C)c2=O)cc1,-1%,/,/,7%,/,/,/,/,/,/,
COCCNc1oc(-c2ccc(COc3ccc(OC)cc3)o2)nc1C#N,-4%,-12%,?,2%,-15%,?,-6%,-18%,?,-11%,
Cc1cccc(NCc2ccccc2OCc2ccccc2F)c1,-16%,/,/,/,/,/,/,/,/,/,
Cn1nnnc1SCCCNCc1ccc(-c2ccc(F)c(Cl)c2)o1,-8%,-4%,-25%,-29%,-7%,/,/,/,/,/,
COc1ccc2oc(=O)c(-c3nc4ccc(C)cc4[nH]3)cc2c1,-12%,-5%,?,-20%,-29%,/,/,/,/,/,
COc1ccc(-c2c(C)nn3c(N4CCN(c5ccccc5)CC4)cc(C)nc23)cc1OC,0%,-13%,17µM*,16%,-13%,?,?,-4%,-16%,?,
COc1cccc(Cn2c(CNC(=O)c3cc([N+](=O)[O-])ccc3Cl)nc3cccnc32)c1,6%,-1%,13µM*,48%,2%,-4%,-4%,-2%,7%,4%,
COc1cc(Cl)c(NS(=O)(=O)c2ccc(-c3coc(C)n3)cc2)c(OC)c1,9%,?,13µM*,21%,-16%,?,?,0%,?,-13%,
COc1ccccc1-c1nc2c(c(SCC(=O)Nc3ccc(C)c(C)c3)n1)Cc1c(CO)cnc(C)c1O2,4%,-6%,17µM*,-15%,-25%,?,?,-10%,-19%,?,
Cc1ccc(O)c(NC(=O)CCS(=O)(=O)c2nc(-c3cccs3)cc(C(F)(F)F)n2)c1,18%,?,?,32%,?,/,/,/,/,/,
CC1=C(C(=O)Nc2c(C)cc(C)cc2C)C2(CCN(C(C)C)CC2)OC1=O,-4%,0%,-32%,-3%,?,/,/,/,/,/,
COc1ccccc1Nc1ncnc2scc(-c3ccc(F)cc3)c12,-7%,11%,18µM*,-5%,-28%,-8%,4%,7%,-2%,-49%,
CCc1ccc(S(=O)(=O)Nc2cccc(-c3ccc(OC)nn3)c2)s1,2%,-1%,-19%,-1%,?,/,/,/,/,/,
Cc1c(Cl)cccc1NC(=O)CSc1ncc2c(n1)-c1ccccc1N(C)S2(=O)=O,-23%,3%,17µM*,-18%,5%,?,?,2%,6%,-44%,
CCc1ccc(S(=O)(=O)c2cn(Cc3ccccc3F)c3cc(OC)c(OC)cc3c2=O)cc1,9%,-8%,14µM*,-12%,-18%,-19%,4%,7%,9%,-44%,
CCOc1ccc(CCNc2nc3ccccc3n3c(C)nnc23)cc1OCC,8%,-8%,?,-7%,-3%,?,?,1%,0%,?,
Cc1ccc(CN2c3ccccc3-c3nc(SCC(=O)NCCc4ccccc4)ncc3S2(=O)=O)cc1,-1%,6%,3%,-11%,2%,/,/,/,/,/,
